# Source: article PMC5540273 (PLoS ONE, 2017)
# Test system: T1, YANK3
# T1 construct: gene STK32C
# Conditions: concentration: 1 μM, replicates: in singlicate; n = 1
# 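Further: KINOMEscan kinase panel screen.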
row,SMILES,%Inh
1,O=C(Nc1cccc(-c2nn3ccccc3c2-c2ccnc(Nc3cccc(F)c3)n2)c1)c1c(F)ccc(F)c1Cl [GSK357952],23%
2,c1ccc(-c2cnc3nccnn23)cc1 [AH20685],0%
3,CN(c1ccc(NC(=O)Nc2cc(C(F)(F)F)ccc2F)cc1)c1ccnc(Nc2ccc(S(N)(=O)=O)cc2)n1 [GW809893],17%
4,O=C(Nc1n[nH]c2cc(-c3ccoc3)ccc12)C1CC1 [SB-738481],0%
5,C[C@@H]1CC[C@@H](C(=O)Nc2ccccc2)CN1c1cc(-c2ccc3c(N)n[nH]c3c2)nc(N)n1 [GSK2286062],17%
6,O=C(Nc1cccc(-c2nn3ncccc3c2-c2ccnc(Nc3ccccc3)n2)c1)c1c(F)cccc1F [GSK198271],18%
7,COc1cccc(NC(=O)NC2CCN(c3ccnc(Nc4cc(OC)c(OC)c(OC)c4)n3)C2)c1 (stereo not shown) [GSK1379763],4%
8,CN1CCN(CCCNc2nccc(-c3c(-c4ccc(F)cc4)nn4cc(C(F)(F)F)ccc34)n2)CC1 [GW621581],0%
9,Nc1n[nH]c2cnc(-c3ccccc3)cc12 [SB-642124],17%
10,Cc1occc1-c1ncc(OC[C@@H](N)Cc2c[nH]c3ccccc23)cc1-c1ccc2[nH]nc(C)c2c1.O=C(O)C(F)(F)F [GSK682037],94.5%
11,Cl.NC(=O)c1cccc(Nc2nccc(Nc3ccc(Oc4c(Cl)cccc4Cl)c(Cl)c3)n2)c1 [GW659009],5%
12,CCCCc1nn2ncccc2c1-c1ccnc(Nc2ccc(N3CCN(C)CC3)cc2)n1 [GW684941],25%
13,CCc1ccc(-c2ccc3c(c2)-c2c(cnn2C)S(=O)(=O)N3C)cc1,0%
14,c1ccc(-c2n[nH]cc2Nc2ccnc3ccccc23)nc1 [GW694077],0%
15,c1ccc(Oc2ccc(Nc3ccnc4cc(-c5ccc(CNCCN6CCOCC6)o5)ccc34)cc2)nc1 [GW567145],32%
16,Cn1cc(-c2[nH]c3cc(NC(=O)[C@H](N)C4CCCCC4)cc4c3c2C=NNC4=O)cn1,0%
17,FC(F)(F)c1ccc(/C=C/c2cncnc2Nc2ccc3[nH]c(Cc4ccccc4)nc3c2)cc1 [GW709199],0%
18,COc1cc2c(cc1OCCN1CCNCC1)ncc1c3ccc(C#N)cc3[nH]c21,0%
19,CC(=O)N1CCN(c2ccc(Nc3nccc(-c4sc(C(C)C)nc4-c4cccc(NS(=O)(=O)c5cccc(Cl)c5)c4)n3)cn2)CC1 [GSK1660437],0%

row,SMILES,%Inh
1,Cc1ccc(F)c(C(=O)Nc2cccc(-c3nn4ccccc4c3-c3ccnc(Nc4cccc(F)c4)n3)c2)c1F [GSK361061],6%
2,Cc1cccc(NC(=O)Nc2ccc(Oc3ncnc4ccn(C)c34)cc2)c1,31%
3,COc1cc(Nc2nccc(N3CCC(NC(=O)Nc4cccc(C(C)=O)c4)C3)n2)cc(OC)c1OC (stereo not shown) [GSK1379753],0%
4,C[C@@H](Oc1cc(-n2cnc3cc(-c4ccnc(NCCS(C)(=O)=O)c4)ccc32)sc1C(N)=O)c1ccccc1Cl [GSK907232],32%
5,COC(=O)Nc1nc2cc(Oc3ccc(NC(=O)Nc4cc(C(F)(F)F)ccc4F)cn3)ccc2[nH]1.Cl.Cl [GW681170],0%
6,Nc1ncnc2c1nc(-c1ccccc1)n2-c1ccccc1 [SKF-97293],0%
7,NCCCC(NC(=O)c1cc(Br)c(-c2ccnc3[nH]ccc23)s1)c1ccccc1.O=C(O)C(F)(F)F.O=C(O)C(F)(F)F (stereo not shown) [GSK1287544],0%
8,CSc1cccc2c(-c3ccncn3)c(-c3ccc(F)cc3)nn12 [GW514786],2%
9,CC(C)c1nc(-c2cccc(NS(=O)(=O)c3c(F)cccc3F)c2F)c(-c2ccnc(Nc3ccc(N4CCOCC4)nc3)n2)s1 [GSK2008607],1%
10,Cc1cccc(Nc2nc(N[C@H]3CCNC3)ncc2C(N)=O)c1.Cl [GSK2197149],18%
11,Nc1ncc(-c2ccc3nccc(-c4ccncc4)c3c2)cc1S(=O)(=O)N1CCOCC1 [GSK1627798],22%
12,COc1ccc(CNC(=O)NC2CCN(c3ccnc(Nc4ccc(F)cc4)n3)CC2)cc1 [GSK1379788],0%
13,O=C(Nc1n[nH]c2nc(-c3ccc(O)cc3)ccc12)C1CC1 [SB-710363],0%
14,CC(C)(C)c1ccc2nccc(Nc3cccc(O)c3)c2c1 [GW856795],0%
15,COc1cc(Nc2nccc(-c3c(-c4cccc(NC(=O)c5c(F)cccc5F)c4)nn4ccccc34)n2)cc(OC)c1OC [GSK323521],14%
16,O=c1[nH]cc(-c2ccc(N3CCOCC3)cc2)c2sc(-c3cn[nH]c3)cc12 [GSK2276055],16%
17,COc1cccc(-c2ccc3c(NC(=O)C4CC4)n[nH]c3n2)c1 [SB-710903],0%
18,Nc1ncc(-c2cccnc2)c2scc(-c3ccc4c(c3)CCN4C(=O)Cc3ccccc3)c12 [GSK683281],29%
